# Measurements as given in PubChem BioAssay (Tox21).
# Where “and” joins values, the source holds several entries; their conditions need not be identical. Equal values may be shown once. Results filed as inconclusive are left out. A number with no mark means an inactive call. Calls of active or inactive are those of the source. Calls come from the whole dose curve; as a rule, active = well fitted inhibition curve with a large enough effect in the repeat runs; inconclusive = weak or mixed curves; inactive = no such curve, though single readings can be large or run the other way.
# Assay: qHTS assay to identify small molecule antagonists of the thyroid receptor (TR) signaling pathway (AID 743065); note: nearly all actives have a fitted effect of over 55% in size
# Conditions: GH3.TRE-Luc, T3-stimulated luciferase inhibition, 23.5 h; series mostly up to 70.3 µM; activity, negative = inhibition: at the top concentration
# Description: U.S. Tox21 Program National Center for Advancing Translational Sciences [NCATS] NIH Chemical Genomics Center [NCGC] U.S. Environmental Protection Agency [EPA] National Institutes of Environmental Health Sciences [NIEHS] National Toxicology Program [NTP] U.S. Food and Drug Administration [FDA] Tox21 Assay Overview: Thyroid receptor (TR), a nuclear hormone receptor, plays an important role in development, proliferation, differentiation, metabolism, brain function, and cardiovascular system. […] To profile the Tox21 10K compound library in TR signaling, a cell-based GH3-TRE-Luc assay (GH3.TRE-Luc cell line, developed by the laboratory of Dr. Albertinka J. Murk, Wageningen University) was used to measure the inhibition of TR. GH3 (rat pituitary tumor) cells stably expressing a TR activity sensor consisting of two TR response elements and a luciferase reporter gene.
# Tox21 Assay Protocol Summary: GH3.TRE-Luc cells were dispensed at 1500 cells/4 uL/well into 1536-well white solid bottom plates using a Multidrop Combi dispenser (Thermo Fisher Scientific Inc., Waltham, MA). After the assay plates were incubated at 37 C for 4 hours, 23 nL of library compound or DMSO controls was transferred to the assay plates by a pintool station (Kalypsys, San Diego, CA), followed by addition of 1 ul of T3 (1 nM, final concentration in the wells) to stimulate TR transactivation. The assay plates were incubated at 37 C for 23.5 h, and then 1 uL of CellTiter-Fluor reagent (Promega, Madision, WI) of measuring cytotoxicity was added to each well using a Bioraptr Flying Reagent Dispenser (FRD) workstation (Beckman Coulter, Indianapolis, IN, USA). The plates were incubated at 37 C and 5% CO2 for additional 30 min, and fluorescence intensity was measured by a ViewLux plate reader (PerkinElmer, Shelton, CT). For measuring luciferase reporter gene activity, 4 uL of ONE-Glo Luciferase Assay reagent (Promega) was added to each well using a Bioraptr FRD (Beckman Coulter), followed by 30 min incubation at room temperature. The luminescence intensity of plates was recorded by a ViewLux plate reader (PerkinElmer, Shelton, CT).
# % is set by controls: 0 for no effect and ±100 for the full control effect; potency is the fitted concentration of half-maximal effect.
SMILES,Potency,"activity, negative = inhibition"
CN(C)c1ccc(C(=C2C=CC(=[N+](C)C)C=C2)c2ccc(N(C)C)cc2)cc1,1.33 µM (active) and 431 nM (active) and 545 nM (active),
CC[N+](CC)(CC)CCOc1ccc(/C=C/c2ccccc2)cc1,29.8 µM (active),
CCCCCCCCCCCCCCCC[N+](C)(C)CC,4.22 µM (active) and 6.13 µM (active),
Cc1cccc(C(=O)O)c1O,,3.29%
O=C(O)c1cc(-c2ccc(F)cc2F)ccc1O,,-1.04% [at 32.5 µM]
CC(C)=CCC1=C(O)c2ccccc2C(=O)C1=O,0.171 µM (active),
S=c1nccc[nH]1,,12.7%
CCN(CCN)c1cccc(C)c1,,-14%
CCCCCCC1CCCC(=O)O1 (stereo not given),,-10.7%
[Cl][Pt-2]([Cl])([Cl])[Cl],,-13.6% [at 95 µM]
O=C(O)CCN(C1(C(=O)NO)CCCC1)S(=O)(=O)c1ccc(Oc2ccc(F)cc2)cc1,,4.49%
CC(CCc1ccccc1)NCC(O)c1ccc(O)c(C(N)=O)c1 (stereo not given),,0.0065%
O=C1c2ccccc2C(=O)N1SC1CCCCC1,24.3 µM (active) and 15.4 µM (active),
C=Cc1ccccc1C=C,,1.7% [at 260 µM]
O=C(O)Cc1ccccc1Nc1c(Cl)cccc1Cl,,9.99%
CCc1ccc(Br)cc1,,-2.67% [at 95 µM]
CN(C)C(=O)COC(=O)Cc1ccc(OC(=O)c2ccc(N=C(N)N)cc2)cc1,,11.3%
CC[N+](CC)(CC)CCOC(=O)C(C1CCCC1)C1CCCC1,,-5.8%
O=[N+]([O-])c1cccc(C(F)(F)F)c1,,20.4% [at 95 µM]
O=[N+]([O-])c1ccc(O)cc1C(F)(F)F,21.7 µM (active),

SMILES,Potency,"activity, negative = inhibition"
O=[N+]([O-])c1ccc(F)c(Cl)c1,,-6.26%
C1CCC(SSC2CCCCC2)CC1,,0.374%
CC(C)(C)CC(C)(C)c1ccc(Nc2ccc(C(C)(C)CC(C)(C)C)cc2)cc1,,9.26% [at 8.44 µM]
CCc1oc2ccccc2c1C(=O)c1cc(I)c(O)c(I)c1,21.1 µM (active),
Clc1ccnc(Cl)n1,,-3.17% [at 95 µM]
C=CCCC(=O)/C=C/C1C(C)=CCCC1(C)C (stereo not given),61.1 µM (active),
Cc1c(C)c2c(c(C)c1OC(=O)c1cccnc1)CC[C@@](C)(CCC[C@H](C)CCC[C@H](C)CCCC(C)C)O2,,9.34%
NC(=O)c1cccc([N+](=O)[O-])c1,,-4.63%
CC(=O)Oc1cc2c(s1)CCN(C(C(=O)C1CC1)c1ccccc1F)C2 (stereo not given),,-5.58%
O=C1C(c2[nH]c3ccc(S(=O)(=O)O)cc3c2O)=Nc2ccc(S(=O)(=O)O)cc21,inactive,
CCN(CC)c1ccc2c(-c3ccc(S(=O)(=O)O)cc3S(=O)(=O)[O-])c3ccc(=[N+](CC)CC)cc-3oc2c1,35.5 µM (active),
Cc1nc(-c2ccc(Cl)cc2)oc1COC(C)(C)C(=O)O,,1.75%
O=C(Oc1ccccc1)Oc1ccccc1,,0%
Cc1cc(-c2ccc(N=Nc3cc(S(=O)(=O)O)c4ccccc4c3N)c(C)c2)ccc1N=Nc1cc(S(=O)(=O)O)c2ccccc2c1N,27.4 µM (active),
CCOC(=O)c1ccc(C2CCC(NC[C@H](O)COc3ccc(O)c(NS(C)(=O)=O)c3)CC2)cc1 (stereo not given in full),28.3 µM (active),
CN(C)Cc1ccccc1O,,-0.782%
CCn1c2ccccc2c2cc([N+](=O)[O-])ccc21,,-2.07%
O=C(/C=C/c1ccccc1)OC/C=C/c1ccccc1,,11%
CCCCCc1ccc(Cl)cc1,,9.25%
CC1(C)CC(O)CC(C)(C)N1,,0% [at 95 µM]
